The entries come from a sample that favours the strongest signals as a whole.
What was measured:
Assay in all cases: glycan array binding signal (z-score within array); higher = stronger binding
Settings in all cases: glycan notation: IUPAC condensed, linker removed
Fuc(a1-2)Gal = target: Fuc(a1-2)Gal
Outline: (§1)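 Arrays were curated from the Consortium for Functional Glycomics database, 3228 in total, and kept only where the protein sequence was available. Binding is expressed as a within-array Z-score. This score was averaged across arrays of the same protein sequence at different concentrations or buffers and across linkers, and negative values can be read as non-binding.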

[1] = target: Fuc(a1-2)Gal(b1-3)GlcNAc(b1-2)Man(a1-3)[Fuc(a1-2)Gal(b1-3)GlcNAc(b1-2)Man(a1-6)]Man(b1-4)GlcNAc(b1-4)GlcNAc
Outline: as §1

[2] = target: Fuc(a1-2)Gal(b1-3)GlcNAc(b1-3)[Gal(b1-4)GlcNAc(b1-6)]Gal(b1-4)Glc
Outline: as §1

[3] = target: Fuc(a1-2)Gal(b1-3)[Fuc(a1-4)]GlcNAc(b1-2)Man(a1-3)[Fuc(a1-2)Gal(b1-3)[Fuc(a1-4)]GlcNAc(b1-2)Man(a1-6)]Man(b1-4)GlcNAc(b1-4)[Fuc(a1-6)]GlcNAc(b1-4)[Fuc(a1-6)]GlcNAc
Outline: as §1

[4] = target: Fuc(a1-2)Gal(b1-4)GlcNAc(b1-2)[Fuc(a1-2)Gal(b1-4)GlcNAc(b1-4)]Man(a1-3)[Fuc(a1-2)Gal(b1-4)GlcNAc(b1-2)Man(a1-6)]Man(b1-4)GlcNAc(b1-4)GlcNAc
Outline: as §1

[5] = target: Fuc(a1-2)Gal(b1-4)GlcNAc(b1-6)GalNAc
Outline: as §1

[6] = target: Fuc(a1-2)Gal(b1-4)[Fuc(a1-3)]GlcNAc(b1-2)Man(a1-3)[Fuc(a1-2)Gal(b1-4)[Fuc(a1-3)]GlcNAc(b1-2)Man(a1-6)]Man(b1-4)GlcNAc(b1-4)[Fuc(a1-6)]GlcNAc
Outline: as §1

Fuc(a1-2)Gal6S(b1-4)Glc = target: Fuc(a1-2)Gal6S(b1-4)Glc
Outline: as §1

[7] = target: Fuc(a1-2)[Gal(a1-3)]Gal(b1-3)GlcNAc(b1-6)GalNAc
Outline: as §1

[8] = target: Fuc(a1-2)[Gal(a1-3)]Gal(b1-4)GlcNAc(b1-3)GalNAc
Outline: as §1

[9] = target: Fuc(a1-2)[Gal(a1-3)]Gal(b1-4)[Fuc(a1-3)]GlcNAc(b1-3)GalNAc
Outline: as §1

[10] = target: Fuc(a1-2)[GalNAc(a1-3)]Gal
Outline: as §1

[11] = target: Fuc(a1-2)[GalNAc(a1-3)]Gal(b1-3)GlcNAc
Outline: as §1

[12] = target: Fuc(a1-2)[GalNAc(a1-3)]Gal(b1-4)GlcNAc
Outline: as §1

[13] = target: Fuc(a1-2)[GalNAc(a1-4)]Gal(b1-4)GlcNAc
Outline: as §1

[14] = target: Gal(a1-3)[Gal(a1-4)]Gal(b1-4)GlcNAc
Outline: as §1

[15] = target: Gal(a1-4)Gal(b1-4)GlcNAc(b1-3)Gal(b1-4)Glc
Outline: as §1

Gal(b1-3)Gal(b1-4)GlcNAc = target: Gal(b1-3)Gal(b1-4)GlcNAc
Outline: as §1

[16] = target: Gal(b1-3)GalNAc(b1-4)Gal(b1-4)Glc
Outline: as §1

[17] = target: Gal(b1-3)GlcNAc(b1-2)Man(a1-3)[GlcNAc(b1-4)][Gal(b1-3)GlcNAc(b1-2)Man(a1-6)]Man(b1-4)GlcNAc(b1-4)GlcNAc
Outline: as §1

[18] = target: Gal(b1-3)GlcNAc(b1-2)[Gal(b1-3)GlcNAc(b1-6)]Man(a1-6)[Gal(b1-3)GlcNAc(b1-2)Man(a1-3)]Man(b1-4)GlcNAc(b1-4)GlcNAc
Outline: as §1

[19] = target: Gal(b1-3)GlcNAc(b1-3)Gal(b1-4)GlcNAc(b1-2)Man(a1-3)[Gal(b1-3)GlcNAc(b1-3)Gal(b1-4)GlcNAc(b1-2)Man(a1-6)]Man(b1-4)GlcNAc(b1-4)GlcNAc
Outline: as §1

[20] = target: Gal(b1-3)[Fuc(a1-4)]GlcNAc(b1-2)Man
Outline: as §1

[21] = target: Gal(b1-3)[Fuc(a1-4)]GlcNAc(b1-2)Man(a1-3)[Gal(b1-3)[Fuc(a1-4)]GlcNAc(b1-2)Man(a1-6)]Man(b1-4)GlcNAc(b1-4)[Fuc(a1-6)]GlcNAc
Outline: as §1

[22] = target: Gal(b1-4)GalNAc(b1-3)[Fuc(a1-2)]Gal(b1-4)GlcNAc
Outline: as §1

B1: PX14343I-pdi-501-30-501 (Parabacteroides distasonis) (protein)
chain: SDQYSTETFWKTKEHASAGIMGCYNALKLWRSLHTMEFDMLTANAMPYNEANGTQAIGKGEHLSTTALIGSLWKNCYVGIGRTNTFIANVGGVDMDESEKAKMVGEAKFLRAFYYLSLVDKFGGVPLIIDAPNADEQAELPRNSKEEVVNQIVKDLEEAAAVLPDTYASSDLGRATKGAALALKARTLLYNSRWAEAAQAAKQVMESGVYQLFNDYRHFFSEDNKYNCEVIFDIEAKLPEYPTDYDQNIWRLNRPAPLKELVDTYLCVDGKTIEESPLYDPTRPYENRDPRLLKSIVCIGYPYLGKTITKEDVATTGFGVKKYTSYEDDVTIPLVERSAFNFILIRYAEVLLTYAEAQNEASGPDQSVYDAINQLRRRPDINMPEVPKGLTKDQMREVIRRERRIELTFEGLYYSDILRWKTAEKENNGMMHNYEGIEVVKRSFNPKRDYLWPIPYNQTVLNPNLEQNPNWD
glycan array binding signal (z-score) (Fuc(a1-2)Gal): -0.249 | glycan array binding signal (z-score) [1]: 1.95 | glycan array binding signal (z-score) [2]: -0.005 | glycan array binding signal (z-score) [3]: -1.15 | glycan array binding signal (z-score) [4]: 1.69 | glycan array binding signal (z-score) [5]: -1.54 | glycan array binding signal (z-score) [6]: 2.6 | glycan array binding signal (z-score) (Fuc(a1-2)Gal6S(b1-4)Glc): 0.082 | glycan array binding signal (z-score) [7]: -0.008 | glycan array binding signal (z-score) [8]: 0.362 | glycan array binding signal (z-score) [9]: -0.205 | glycan array binding signal (z-score) [10]: -0.237 | glycan array binding signal (z-score) [11]: 0.35 | glycan array binding signal (z-score) [12]: -0.707 | glycan array binding signal (z-score) [13]: -0.33 | glycan array binding signal (z-score) [14]: 2.67 | glycan array binding signal (z-score) [15]: -0.408 | glycan array binding signal (z-score) (Gal(b1-3)Gal(b1-4)GlcNAc): -0.375 | glycan array binding signal (z-score) [16]: -0.713 | glycan array binding signal (z-score) [17]: 0.623 | glycan array binding signal (z-score) [18]: 1.55 | glycan array binding signal (z-score) [19]: 0.741 | glycan array binding signal (z-score) [20]: 0.532 | glycan array binding signal (z-score) [21]: 1.6 | glycan array binding signal (z-score) [22]: -0.377

From the supplement of paper PMC8728848
